Source: PubChem
An excerpt weighted towards active compounds, which were near 1.1% of everything screened.
Giardia FBPA inh-1: qHTS Assay for Inhibitors of Fructose-1,6-bisphosphate Aldolase from Giardia Lamblia; A8B2U2; purified Giardia FBPA; Potency, µM (titrated, usually from 59.6 µM), hits mostly inhibitors; 290,000 tested, 0.71% active; also: nearly all actives have a fitted effect of over 55% in size
Target sequence (A8B2U2 whole entry, looked up): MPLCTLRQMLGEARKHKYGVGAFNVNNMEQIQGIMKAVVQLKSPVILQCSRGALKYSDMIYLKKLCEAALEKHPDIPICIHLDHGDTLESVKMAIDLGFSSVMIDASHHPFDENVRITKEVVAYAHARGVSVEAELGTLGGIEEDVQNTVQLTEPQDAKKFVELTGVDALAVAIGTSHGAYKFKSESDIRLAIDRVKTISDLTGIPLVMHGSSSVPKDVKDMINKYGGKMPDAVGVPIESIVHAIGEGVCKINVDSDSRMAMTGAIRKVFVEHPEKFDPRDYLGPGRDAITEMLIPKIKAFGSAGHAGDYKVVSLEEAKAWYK
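40 nM FBPA preincubated 10 min at RT with compound (up to 57.5 uM final), then substrate plus GAPDH/TPI/NAD/arsenate coupling and diaphorase/resazurin added. Fluorescence read after 20 min at RT, 525/598 nm.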
AmpC no deterg: qHTS Inhibitors of AmpC Beta-Lactamase (assay without detergent) | Potency, µM (highest dose often 57.1 µM), hits mostly inhibitors | AID 485341, 2010 | 330,000 tested, 0.52% active | AmpC nitrocefin hydrolysis, absorbance 480 nm, 0.0001% Triton; also: nearly all actives have a fitted effect of over 20% in size
Target sequence (P00811 whole entry, looked up): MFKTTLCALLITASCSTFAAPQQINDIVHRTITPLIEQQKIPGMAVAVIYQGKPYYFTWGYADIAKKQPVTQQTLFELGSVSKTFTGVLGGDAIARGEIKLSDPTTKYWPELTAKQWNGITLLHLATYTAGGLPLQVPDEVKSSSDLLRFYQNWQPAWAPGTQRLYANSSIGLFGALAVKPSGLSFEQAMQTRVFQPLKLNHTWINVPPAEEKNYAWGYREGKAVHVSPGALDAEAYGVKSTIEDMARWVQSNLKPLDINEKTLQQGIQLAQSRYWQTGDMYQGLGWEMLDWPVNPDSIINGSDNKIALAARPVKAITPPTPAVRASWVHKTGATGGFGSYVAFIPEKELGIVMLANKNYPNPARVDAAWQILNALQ
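20 mM phosphate pH 7.0 + 0.01% (detergent screen) or 0.0001% Triton X-100; 5.3 nM AmpC reagent; cpd preinc 15 min RT; nitrocefin (800 uM stock) to start; A480 q20 s × 4 min; Activity was normalised to no-enzyme and no-compound control wells.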
AmpC detergent: qHTS Inhibitors of AmpC Beta-Lactamase (assay with detergent); P00811; AmpC hydrolysis of nitrocefin, absorbance 480 nm, 0.01% Triton; Potency, µM (doses to about 114 µM), usual class: inhibitors; 370,000 tested, 0.041% active; also: nearly all actives have a fitted effect of over 25% in size
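20 mM phosphate pH 7.0 + 0.01% (detergent screen) or 0.0001% Triton X-100; 5.3 nM AmpC reagent; cpd preinc 15 min RT; nitrocefin (800 uM stock) to start; A480 q20 s × 4 min; Activity was normalised to no-enzyme and no-compound control wells.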
SARS PLpro yeast: qHTS of Yeast-based Assay for SARS-CoV PLP. S. cerevisiae expressing SARS-CoV PLpro, growth rescue. Potency, µM (doses to about 32.9 µM), hits mostly activators. 330,000 tested, 0.19% active. AID 485353, 2010; calls by dose curve; also: nearly all actives have a fitted effect of over 55% in size
Giardia growth: qHTS Assay for Inhibitors of Fructose-1,6-bisphosphate Aldolase from Giardia Lamblia: Giardia lamblia growth inhibition; shares compounds with Giardia FBPA inh-1; Giardia lamblia trophozoite growth inhibition; Potency, µM (titrated, usually from 57.5 µM), actives largely listed as inhibitors; 1,500 tested, 5% active;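 also: trophozoites exposed to compound for 48 h at 37 °C; nearly all actives have a fitted effect of over 70% in size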
Mammalian tox: qHTS Assay for Inhibitors of Fructose-1,6-bisphosphate Aldolase from Giardia Lamblia: Mammalian cellular toxicity; shares compounds with Giardia FBPA inh-1; mammalian cell viability counter-screen, qHTS; Potency, µM (highest dose often 57.5 µM), hits mostly inhibitors; 1,500 tested, 4% active; AID 2786, 2010;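 also: Chinese hamster ovary cells used as mammalian cytotoxicity surrogate; viability measured as cellular ATP by luminescence; compound exposure lasted 48 h before reading; nearly all actives have a fitted effect of over 60% in size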
Giardia FBPA inh-2: qHTS Assay for Inhibitors of Fructose-1,6-bisphosphate Aldolase from Giardia Lamblia: Primary screen confirmation. shares compounds with Giardia FBPA inh-1. 1,500 tested, 5% active. purified Giardia aldolase enzyme activity, qHTS. Potency, µM (series often up to 57.5 µM), usual class: inhibitors; also: nearly all actives have a fitted effect of over 45% in size
Rabbit FBPA inh: qHTS Assay for Inhibitors of Fructose-1,6-bisphosphate Aldolase from Giardia Lamblia: Rabbit FBPA Selectivity | Potency, µM (titrated, usually from 57.5 µM), actives largely listed as inhibitors | 1,500 tested, 4% active | shares compounds with Giardia FBPA inh-1 | Rabbit muscle FBPA enzyme inhibition, selectivity counter-screen | AID 2794, 2010; also: nearly all actives have a fitted effect of over 60% in size
GAPDH coupling: qHTS Assay for Inhibitors of Fructose-1,6-bisphosphate Aldolase from Giardia Lamblia: Coupling assay counterscreen confirmation. 1,500 tested, 6% active. Potency, µM (series often up to 57.5 µM), hits mostly inhibitors. GAPDH coupling enzyme counterscreen, biochemical, qHTS. shares compounds with Giardia FBPA inh-1. AID 2795, 2010; also: nearly all actives have a fitted effect of over 55% in size
Numbers stand for hits; – = inactive; ? = inconclusive; · = not tested or not shown; [ ] = dose if it differs, or a comment. Unless noted, calls follow the shape of the dose curve; as a rule, active = well fitted curve in the direction sought with a large enough effect; inconclusive = small, poorly fitted or top-dose-only effect, or another doubt; inactive = no such curve, though single readings can be large; an effect the other way counts as inactive or inconclusive.

SMILES	Giardia FBPA inh-1	AmpC no deterg	AmpC detergent	SARS PLpro yeast	Giardia growth	Mammalian tox	Giardia FBPA inh-2	Rabbit FBPA inh	GAPDH coupling
O=[N+]([O-])c1cccc(CN2CCN(Cc3ccco3)CC2)c1	?	–	–	–	·	·	·	·	·
CCN1C(=NCc2ccc(OC)cc2)N[C@@H](c2ccccc2)[C@H](C(=O)OC)[C@H]1C	–	–	?	–	·	·	·	·	·
CC(C)C[C@H](NC(=O)[C@H](Cc1ccccc1)NC(=O)[C@@H]1CCCN1C(=O)[C@H](CC(=O)O)NC(=O)[C@@H]1CCC(=O)N1)C(=O)N[C@@H](CCCN=C(N)N)C(=O)N[C@@H](Cc1ccccc1)C(N)=O	–	·	·	·	·	·	·	·	·
CC(C(=O)O)N1C(=O)c2ccccc2C1=O (configuration not stated)	–	–	?	–	·	·	·	·	·
Cc1cc(Cl)ccc1N=c1ssnc1Cl	15.8µM	–	–	–	–	–	–	–	–
CCOC(=O)CN1C(=O)/C(=C2\SC(=S)N(NC(=O)c3cccnc3)C2=O)c2ccccc21	14.1µM	–	–	–	6.31µM	–	–	–	?
Clc1ccc(OCc2nc(-c3ccccn3)n[nH]2)cc1	–	–	–	–	·	·	·	·	·
CNC(=O)[C@]1(C(F)(F)F)C[C@H](CCC2CCCCC2)CCCO1	–	·	·	·	·	·	·	·	·
CN(CCc1ccccn1)Cc1ccc(Cl)c(Cl)c1	?	–	–	–	·	·	·	·	·
CCN1CCN(CCCN(Cc2ccco2)C(=S)Nc2ccc(C)c(Cl)c2)CC1	–	–	–	–	·	·	·	·	·
Cc1cccc(NC2=C/C(=N/S(=O)(=O)c3cccs3)c3ccccc3C2=O)c1	0.2µM	–	–	–	16µM	20µM	?	–	2.5µM
COCCNC(=O)c1ccccc1NC(=O)c1nsc2ccccc12	·	·	–	·	·	·	·	·	·
COc1ccccc1CN1CCN(Cc2ccco2)CC1	15.8µM	–	–	–	–[10.4 µM]	–	–	–	–
CCCCc1c(O)nc(SC2CC(=O)N(c3ccc(C(=O)OCC)cc3)C2=O)[nH]c1=O (configuration not stated)	7.08µM	–	?	–	–[10.4 µM]	–	–	–	–
Cc1cccc(NC(=O)CSc2cccc3cccnc23)c1	–	–	–	–	·	·	·	·	·
CC1=C(c2ccc(C(C)C)cc2)S(=O)(=O)N=C1N1CCN(c2ccccc2F)CC1	·	·	–	·	·	·	·	·	·
CCOc1ccc(CNc2ccc(N3CCCC3)cc2)cc1	0.5µM	–	–	–	–	–	?	?	?
Cc1ccccc1NC(=O)c1cc2ccccn2n1	–	–	–	–	·	·	·	·	·
O=C(NNC(=O)c1ccccn1)c1cccc([N+](=O)[O-])c1	9.98µM	–	–	–	?	?	–	–	–
C=CCN(CC=C)S(=O)(=O)c1ccc(NC(=S)NC(=O)c2ccc(-c3ccccc3)cc2)cc1	–	–	–	–	·	·	·	·	·
Cc1ccc(NC(=S)c2ccncc2)cc1	28µM	–	–	–	–	–	–	–	–
Cc1ccc(C)c(N2CCN(CCN3CCCCC3)CC2)c1	16µM	–	–	–	?	–	–	–	–
C=CCNC(=S)N/N=C(\C)c1cccnc1	16µM	–[2.29 µM]	–	–	–	–	–	–	–
Cc1csc(NC(=O)c2ccccc2)n1	–	–	–	–	·	·	·	·	·
CCCOc1c(Cl)cc(C(=O)N(Cc2cccc(OC)c2)C2CCS(=O)(=O)C2)cc1Cl (configuration not stated)	·	·	–	·	·	·	·	·	·
SMILES	Giardia FBPA inh-1	AmpC no deterg	AmpC detergent	SARS PLpro yeast	Giardia growth	Mammalian tox	Giardia FBPA inh-2	Rabbit FBPA inh	GAPDH coupling
O=c1c2sccc2[nH]c(=S)n1-c1ccccc1	18µM	–	–	–	?	–	–	–	–
CC(=O)c1ccc(NC(=O)CSc2nccn2Cc2ccc3c(c2)OCO3)cc1	·	·	–	·	·	·	·	·	·
O=C1[C@H]2[C@H]3[C@H](O)[C@H](O)C/C(=N/OCc4ccccc4)[C@H]3CC[C@@H]2C(=O)N1c1cccc(Oc2ccccc2)c1	–[12.9 µM]	·	·	·	·	·	·	·	·
O=C(O)c1ncn(Cc2ccc(Br)cc2)c1C(=O)O	14µM	–	–	–	–	–	–	–	–
COc1ccc(CN2CCN(C(C)C(=O)N(C)Cc3cccc(F)c3)CC2)cc1OC (configuration not stated)	16µM	–	–	–	?	–	–	–	–
Cc1snnc1C(=O)NC(=S)Nc1ccccc1	13µM	–	–	–	–	–	–	–	–
CCN1CCN(CCCN(Cc2ccco2)C(=S)Nc2cc(Cl)ccc2C)CC1	16µM	–	–	–	?	–	–	–	–
CCOC(=O)c1c(-c2ccc(Cl)cc2)csc1NC(=O)CNCc1ccco1	15.8µM	–	–	–	–	–	–	–	–
CC(C)(C)NNC(=S)Nc1ccc(S(=O)(=O)N2CCOCC2)cc1	22µM	–	–	–	–[10.4 µM]	–	–	–	–
COc1ccc(-c2noc(C3CC(=O)N(c4ccc(C)c(F)c4)C3)n2)c(OC)c1 (configuration not stated)	·	·	–	·	·	·	·	·	·
O=C(O)/C=C/C(=O)Nc1ccc(O)cc1	?	–	–	–	–	?	5.2µM	?	5.8µM
Cn1cnc(Sc2ncnc3nc[nH]c23)c1[N+](=O)[O-]	14µM	–	–	–	?	–	–	–	–
CCOC(=O)c1[nH]c(C)c(CCC(=O)N2CCN(c3cc(Cl)ccc3C)CC2)c1C	·	·	–	·	·	·	·	·	·
Cc1ccc(-c2nc3ccccc3c(=O)n2-c2cccc(C)n2)cc1	–	–	–	–	·	·	·	·	·
COc1ccc(CC(=O)Nc2ccc(-c3nc4ccccc4s3)c(C)c2)cc1OC	·	·	–	·	·	·	·	·	·
Cc1cccc(N2CCN(C(=O)C3CCN(S(=O)(=O)c4c(C)noc4/C=C/c4ccccc4F)CC3)CC2C)c1 (configuration not stated)	·	·	–	·	·	·	·	·	·
COC(=O)c1sc(NC(=S)NC(=O)c2cc(OC)c(OC)c(OC)c2)nc1C	3.16µM	–	–	–	–[10.4 µM]	–	–	–	–
N#Cc1ccc(Oc2ccc(-c3nc4ccccc4nc3-c3ccccc3)cc2)cc1C#N	–	–	–	–	·	·	·	·	·
Cc1ccc(CN2C(=O)C(=O)c3cc(Br)cc(C)c32)cc1	·	·	–	·	·	·	·	·	·
C=CCn1c(SCC(=O)c2ccc(O)c(O)c2)nnc1-c1cccc(C)c1	·	–	–	–	·	·	·	·	·
CC[C@H](C)[C@H](NC(=O)[C@H](Cc1ccc(O)cc1)NC(=O)[C@@H](NC(=O)[C@@H](N)CCCN=C(N)N)C(C)C)C(=O)N[C@@H](Cc1cnc[nH]1)C(=O)N1CCC[C@H]1C(=O)N[C@@H](Cc1ccccc1)C(=O)O	–	·	·	·	·	·	·	·	·
C=CCn1c(O)c(/C=N/NC(=O)CCCC)c(=O)[nH]c1=S	7.1µM	–	–	–	–[10.4 µM]	–	–	–	–
CN1C(=O)/C(=C2\SC(=S)N(CCCCCC(=O)O)C2=O)c2ccccc21	–	–	–	–	·	·	·	·	·
N#CCC(=O)Nn1c(=S)[nH]c2ccccc2c1=O	3.54µM	–	–	–	–	–	–	–	–
N#Cc1ccc(C23CC4CC(CC(C4)C2)C3)[nH]c1=O	–	–	?	–	·	·	·	·	·
COc1cccc(NC(=S)NN2CCN(C)CC2)c1	·	–	?	–	·	·	·	·	·
